For assay [1], the target named is Lysosomal acid glucosylceramidase (Homo sapiens) (UniProt P04062). Description: Glucocerebrosidase-p2 (AID 348; in the data active means potency below about 10 µM; further: potency means the concentration at half of the fitted maximal effect). The settings on record: purified GBA, blue fluorogenic substrate, 40 min. The essentials:
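Normal human glucocerebrosidase (0.2 nM) with blue fluorogenic substrate (80 uM final) in citrate/phosphate pH 5.9 with 10mM sodium taurocholate, 0.01% tween-20; 40 min RT, NaOH/glycine stop; fluorescence Ex 365/Em 440; AC50 from a titration from 0.6 nM upwards.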

A short description of assay [2]: AP1 Signaling Pathway (AID 357). Further: on the % scale 0 is the no-effect control and ±100 the full control effect. The settings on record: ME-180 AP-1-bla reporter, EGF-induced, beta-lactamase ratio, 5 h; at 7.69 µM (top of the series) unless noted. The procedure, abridged: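 Read-out was the 460nm/530nm emission ratio (excitation 405nm) after CCF4 loading for 2.5 hours at room temperature. Cells carried an AP-1-driven beta-lactamase reporter, were stimulated with EC50 EGF plus compound for 5 hours, and AC50 values came from titrations.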

Assay [3] deals with Cytochrome P450 1A2 (Homo sapiens) (UniProt P05177). The experiment in a line: p450-cyp1a2 (AID 410; calls by dose curve; further: potency means the concentration at half of the fitted maximal effect). The settings on record: recombinant CYP1A2, luciferin-ME demethylation, luminescence; series mostly up to 57 µM. The essentials: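 Luminescent demethylation readout: Luciferin-ME (100uM, equal to Km) turned over by 20nM CYP1A2 for 60 min at room temperature after NADPH regeneration addition, following 10 min compound preincubation. Normalization used 57 uM furafylline as full inhibition.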

The nature of assay [4]: NFAT Signaling Pathway (AID 444).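 Further: carbachol stimulus at about its EC50 of 1 µM final; on the % scale 0 is the no-effect control and ±100 the full control effect.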 The settings on record: Jurkat NFAT-bla M1, carbachol, beta-lactamase ratio, 5 h; at 7.69 µM (top of the series) unless noted. The procedure, abridged: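 Jurkat cells carrying an NFAT-driven β-lactamase reporter and co-transfected muscarinic M1 receptor were treated with compound plus carbachol (1 uM final, an EC50 level) for 5 h at 37 °C. CCF4 loading followed for 1 h at RT; 460/530 nm ratio gave %activity.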

Assay [5] in a line: Stat Signaling Pathway (AID 446).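 Further: ME-180 cervical cancer cells given 40 pM IL-6 alongside compound; SIE-controlled beta-lactamase reporter measured as 460/530 nm FRET emission ratio; on the % scale 0 is the no-effect control and ±100 the full control effect.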 The settings on record: ME-180 (cervical carcinoma) SIE beta-lactamase reporter, IL-6 stimulated, 5 h; at 7.69 µM (top of the series) unless noted. The procedure, abridged:
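Overnight-plated ME-180 cells bearing a STAT Inducible Element beta-lactamase reporter; 5 h co-exposure to compound and 40 pM IL-6; values normalized to 300 pM IL-6 and 125 nM JAK inhibitor controls.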

For assay [6], the target named is Glucocorticoid receptor (Homo sapiens) (UniProt P04150). The experiment in a line: GR-GFP Redistribution (AID 450;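 active means compounds whose dose series gives a full or clear partial fitted curve of increased nuclear translocation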; further: potency means the concentration at half of the fitted maximal effect). The settings on record: U2OS GR-GFP nuclear translocation, laser cytometry, 2 h.
Assay [7] has the same target. The experiment in a line: GR-EFC Redistribution (AID 451; calls by dose curve; further: potency means the concentration at half of the fitted maximal effect). The settings on record: CHO-K1 GR-EFC translocation, beta-gal luminescence, 2 h. The essentials:
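CHO-K1 cells stably expressing nuclear-localized β-gal enzyme acceptor and GR fused C-terminally to the enzyme donor fragment; ligand-driven nuclear translocation restores β-gal by complementation. Compounds titrated up to 46 uM final, 2 h at 37 °C; luminescence read.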

Assay [8] deals with Mitogen-activated protein kinase 10 (Mus musculus) (UniProt Q61831). The experiment in a line: JNK3 AlphaScreen Assay (AID 530).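 Further: kinase came from lysate of stimulated human HepG2 cells; on the % scale 0 is the no-effect control and ±100 the full control effect.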 The settings on record: JNK3 lysate, c-Jun phosphorylation; series mostly up to 57.1 µM. The procedure, abridged: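 Phosphorylation of biotinylated GST-cJun(1-79) at Ser73 is measured by AlphaScreen proximity luminescence. Enzyme is JNK3 in HepG2 lysates activated with interleukin-1beta and tumor necrosis factor alpha; ATP is 10 uM final.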
In general terms: Bead proximity is the source of the signal in Alpha formats.

Assay [9] deals with Cytochrome P450 3A4 (Homo sapiens) (UniProt P08684). Description: qHTS Assay for Activators of Cytochrome P450 3A4 (AID 885; active means well fitted curve in the direction sought with a large enough effect; an effect the other way counts as inactive or inconclusive; further: nearly all actives have a fitted effect of over 65% in size). The settings on record: recombinant CYP3A4, Luciferin-PPXE luminescence, 60 min; series mostly up to 57.1 µM. The essentials: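 Using 20nM recombinant human CYP3A4 in potassium phosphate (200mM), substrate Luciferin-PPXE at 25uM, luminescent luciferin detection followed a 60-min RT NADPH reaction; data scaled to 57 uM ketoconazole.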
In general terms: Quantitative high-throughput screening tests each substance at several concentrations.

Assay [10] in a line: qHTS Assay for Lipid Storage Modulators (AID 1519; calls by dose curve). The settings on record: Drosophila S3 cells, BODIPY lipid droplet/cell ratio, laser cytometry, cells loaded with oleic acid; for activity change, negative = inhibition: at 57.5 µM (top of the series). The procedure, abridged:
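Cells seeded at 5,000 per well were treated with compounds over a concentration series and loaded with oleic acid (400 uM, as added). Lipid droplet fluorescence (488 nm excitation, 500-530 nm channel) was read by laser-scanning cytometry and normalized to 20 uM Triacsin C.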

Assay [11] deals with Dual specificity protein kinase CLK4 (Homo sapiens) (UniProt Q9HAZ1). The experiment in a line: qHTS Assay for Inhibitors of CDC-like Kinase 4 (ADP-Glo Assay) (AID 1771; active means well fitted curve in the direction sought with a large enough effect; an effect the other way counts as inactive or inconclusive; further: nearly all actives have a fitted effect of over 70% in size; further: potency means the concentration at half of the fitted maximal effect). The settings on record: recombinant CLK4, ADP-Glo luminescence; series mostly up to 80 µM. The essentials: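 ADP production was read by ADP-Glo luminescence after residual ATP depletion, following 1 h room-temperature reaction of 25 nM Clk4, 1 uM ATP and 100 uM RS peptide with MgCl2, EGTA, DTT and Triton X-100.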

The target is the same in assay [12]. Description: qHTS Assay for Inhibitors of CDC-like Kinase 4 (ADP-FP Assay) (AID 1795; active means well fitted curve in the direction sought with a large enough effect; an effect the other way counts as inactive or inconclusive; further: nearly all actives have a fitted effect of over 60% in size; further: potency means the concentration at half of the fitted maximal effect). The settings on record: Transcreener ADP fluorescence polarization; series mostly up to 50 µM. The essentials:
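Inhibition of ADP formation by 6.25 nM Clk4 is measured using 1 uM ATP and 100 uM RS repeat peptide over one hour. Produced ADP displaces a fluorescent tracer from antibody, lowering polarization.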

Assay [13] can be described thus: Primary qHTS for small molecule stabilizers of the endoplasmic reticulum resident proteome: Secreted ER Calcium Modulated Protein (SERCaMP) assay (AID 1508630; active means well fitted curve in the direction sought with a large enough effect; an effect the other way counts as inactive or inconclusive; further: on the % scale 0 is the no-effect control and ±100 the full control effect). The settings on record: SH-SY5Y GLuc-SERCaMP (Gaussia luciferase released on ER calcium loss) secretion, thapsigargin, luminescence; series mostly up to 38.4 µM. The procedure, abridged: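 The SH-SY5Y reporter protocol was run at 3 concentrations up to 38.3 uM (primary) or 11 concentrations (follow-up): 16 h compound, 100 nM thapsigargin for 4 h, then extracellular luciferase luminescence.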

Assay [14] concerns the target 3',5'-cyclic-AMP phosphodiesterase 4B (Homo sapiens) (UniProt Q07343). The experiment in a line: qHTS Assay for Inhibitors of PDE-IV (AID 607; active means well fitted activation curve with a large enough effect in the main read-out, with a control signal flat, not every such curve was filed as active; further: % of control where 0% means no effect). The settings on record: HEK293 ACTOne CNG channel cells, membrane potential fluorescence; series mostly up to 22.9 µM. The procedure, abridged: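 Live HEK293 cells with a modified cyclic nucleotide-gated (CNG) channel report intracellular cAMP via membrane-potential dye fluorescence (ex 535/em 590 nm). Endogenous PDE-IV was targeted. Compounds were tested at up to 22.9 uM final; RO 20-1724 100 uM served as control.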

In assay [15] the target is Ubiquitin carboxyl-terminal hydrolase 1 (Homo sapiens) (UniProt O94782). The experiment in a line: Inhibitors of USP1/UAF1: Pilot qHTS (AID 504865; active means well fitted curve in the direction sought with a large enough effect; an effect the other way counts as inactive or inconclusive;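 further: rhodamine fluorescence freed from ubiquitin-rhodamine substrate followed over time; top concentration of the series differs between compounds; on the % scale 0 is the no-effect control and ±100 the full control effect; nearly all actives have a fitted effect of over 35% in size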). The settings on record: purified USP1/UAF1, Ub-rhodamine cleavage fluorescence; series mostly up to 54.9 µM. The procedure, abridged:
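Kinetic fluorescence assay: 1nM USP1/UAF1, 15 min compound preincubation, then 150nM Ub-Rho; 480/540 nm.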

[16] abbreviates: measured here: cell count channel max response.
[17] abbreviates: measured here: lipid channel max response.

Inconclusive results are not listed. Calls of active or inactive are those of the source. Unless noted, the call rests on the fitted dose curve; in most records, active means well fitted curve in either direction with a large enough effect (not every such curve was filed as active); inconclusive means small, poorly fitted or top-dose-only effect, or another doubt; inactive means flat fitted curve, though single readings scatter.

Glucocorticoid receptor (Homo sapiens), sequence (P04150 whole entry, looked up): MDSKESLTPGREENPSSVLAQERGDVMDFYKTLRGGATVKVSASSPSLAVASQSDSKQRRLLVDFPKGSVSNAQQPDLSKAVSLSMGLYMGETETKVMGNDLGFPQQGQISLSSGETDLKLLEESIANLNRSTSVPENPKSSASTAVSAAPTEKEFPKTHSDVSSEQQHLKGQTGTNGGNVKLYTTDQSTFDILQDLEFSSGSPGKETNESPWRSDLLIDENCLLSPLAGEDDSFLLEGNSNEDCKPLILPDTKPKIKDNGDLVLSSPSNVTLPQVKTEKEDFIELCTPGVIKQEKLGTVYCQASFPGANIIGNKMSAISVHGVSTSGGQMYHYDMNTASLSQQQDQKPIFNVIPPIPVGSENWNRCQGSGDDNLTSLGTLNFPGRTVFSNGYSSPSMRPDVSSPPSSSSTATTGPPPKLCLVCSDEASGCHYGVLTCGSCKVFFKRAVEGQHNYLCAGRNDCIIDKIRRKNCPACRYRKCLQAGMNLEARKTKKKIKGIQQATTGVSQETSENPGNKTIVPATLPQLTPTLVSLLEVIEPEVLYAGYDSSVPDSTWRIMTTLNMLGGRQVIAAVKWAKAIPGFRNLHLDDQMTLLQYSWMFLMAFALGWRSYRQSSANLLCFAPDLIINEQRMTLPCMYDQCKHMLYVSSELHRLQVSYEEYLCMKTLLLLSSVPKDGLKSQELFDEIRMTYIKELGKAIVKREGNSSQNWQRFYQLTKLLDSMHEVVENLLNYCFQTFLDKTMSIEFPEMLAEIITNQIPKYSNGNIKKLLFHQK
Ubiquitin carboxyl-terminal hydrolase 1 (Homo sapiens), sequence (O94782 whole entry, looked up): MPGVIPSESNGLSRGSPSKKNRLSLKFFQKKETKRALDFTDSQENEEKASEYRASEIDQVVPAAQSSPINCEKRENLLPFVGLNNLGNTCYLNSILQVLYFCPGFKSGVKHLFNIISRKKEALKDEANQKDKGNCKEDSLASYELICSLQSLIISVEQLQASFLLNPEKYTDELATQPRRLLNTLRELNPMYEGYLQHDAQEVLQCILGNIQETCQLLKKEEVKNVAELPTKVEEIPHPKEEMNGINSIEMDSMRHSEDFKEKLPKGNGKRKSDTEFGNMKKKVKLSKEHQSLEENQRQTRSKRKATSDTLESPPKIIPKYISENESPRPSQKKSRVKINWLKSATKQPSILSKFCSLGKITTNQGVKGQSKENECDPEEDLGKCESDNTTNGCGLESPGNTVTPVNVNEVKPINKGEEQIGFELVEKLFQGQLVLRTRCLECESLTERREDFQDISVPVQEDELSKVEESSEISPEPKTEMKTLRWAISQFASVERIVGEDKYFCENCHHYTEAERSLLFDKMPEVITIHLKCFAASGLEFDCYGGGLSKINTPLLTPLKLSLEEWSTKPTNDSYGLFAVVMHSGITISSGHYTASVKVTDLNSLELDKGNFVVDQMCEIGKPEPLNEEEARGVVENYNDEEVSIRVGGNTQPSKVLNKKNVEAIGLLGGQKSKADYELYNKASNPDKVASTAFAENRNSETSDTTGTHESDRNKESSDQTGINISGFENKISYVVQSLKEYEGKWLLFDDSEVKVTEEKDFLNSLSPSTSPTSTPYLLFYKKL
Lysosomal acid glucosylceramidase (Homo sapiens), sequence (P04062 whole entry, looked up): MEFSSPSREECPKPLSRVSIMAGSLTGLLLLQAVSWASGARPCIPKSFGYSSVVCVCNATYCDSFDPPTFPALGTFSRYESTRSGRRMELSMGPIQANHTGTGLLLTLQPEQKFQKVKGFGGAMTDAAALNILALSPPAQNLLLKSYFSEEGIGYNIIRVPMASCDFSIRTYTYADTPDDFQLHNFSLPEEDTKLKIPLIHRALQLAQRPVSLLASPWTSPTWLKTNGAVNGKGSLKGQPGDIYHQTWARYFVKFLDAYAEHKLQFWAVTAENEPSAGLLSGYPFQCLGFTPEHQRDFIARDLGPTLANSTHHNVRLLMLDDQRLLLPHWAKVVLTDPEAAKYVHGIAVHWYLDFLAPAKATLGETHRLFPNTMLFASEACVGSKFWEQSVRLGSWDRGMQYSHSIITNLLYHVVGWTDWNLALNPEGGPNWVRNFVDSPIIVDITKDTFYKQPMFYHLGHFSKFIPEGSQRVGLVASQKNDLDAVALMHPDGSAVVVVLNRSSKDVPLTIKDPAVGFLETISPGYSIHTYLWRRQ
3',5'-cyclic-AMP phosphodiesterase 4B (Homo sapiens), sequence (Q07343 whole entry, looked up): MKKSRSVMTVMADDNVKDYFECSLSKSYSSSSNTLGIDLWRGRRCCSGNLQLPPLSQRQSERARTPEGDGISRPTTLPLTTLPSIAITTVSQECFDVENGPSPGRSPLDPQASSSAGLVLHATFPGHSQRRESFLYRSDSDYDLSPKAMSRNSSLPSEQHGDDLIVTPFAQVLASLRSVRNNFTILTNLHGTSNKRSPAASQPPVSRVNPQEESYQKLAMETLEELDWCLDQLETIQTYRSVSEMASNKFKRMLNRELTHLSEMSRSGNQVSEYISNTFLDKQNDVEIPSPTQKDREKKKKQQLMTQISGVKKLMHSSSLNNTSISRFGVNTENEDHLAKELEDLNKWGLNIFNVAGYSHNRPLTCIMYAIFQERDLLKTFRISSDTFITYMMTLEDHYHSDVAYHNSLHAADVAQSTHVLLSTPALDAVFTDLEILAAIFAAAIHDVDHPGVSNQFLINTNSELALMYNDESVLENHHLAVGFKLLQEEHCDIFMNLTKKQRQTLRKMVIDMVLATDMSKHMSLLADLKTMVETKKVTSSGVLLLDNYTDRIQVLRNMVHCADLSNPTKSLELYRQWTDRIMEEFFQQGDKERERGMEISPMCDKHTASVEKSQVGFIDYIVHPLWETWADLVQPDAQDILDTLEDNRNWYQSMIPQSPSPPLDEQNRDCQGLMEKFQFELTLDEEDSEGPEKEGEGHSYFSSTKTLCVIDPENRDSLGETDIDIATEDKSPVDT
Cytochrome P450 1A2 (Homo sapiens), sequence (P05177 whole entry, looked up): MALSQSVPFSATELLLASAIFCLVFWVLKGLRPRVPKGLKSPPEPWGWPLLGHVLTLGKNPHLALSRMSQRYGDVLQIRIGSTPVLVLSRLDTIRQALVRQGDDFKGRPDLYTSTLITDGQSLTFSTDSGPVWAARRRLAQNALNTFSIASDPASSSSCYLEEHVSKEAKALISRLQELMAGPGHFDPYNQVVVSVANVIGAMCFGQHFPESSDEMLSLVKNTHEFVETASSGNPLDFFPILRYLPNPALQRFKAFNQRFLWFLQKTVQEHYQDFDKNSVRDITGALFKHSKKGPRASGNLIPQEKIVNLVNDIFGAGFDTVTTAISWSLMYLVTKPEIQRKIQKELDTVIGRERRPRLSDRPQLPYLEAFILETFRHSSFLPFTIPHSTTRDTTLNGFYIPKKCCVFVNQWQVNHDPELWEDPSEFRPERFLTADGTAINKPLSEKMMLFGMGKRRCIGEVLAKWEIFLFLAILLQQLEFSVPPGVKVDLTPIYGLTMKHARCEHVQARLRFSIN
Dual specificity protein kinase CLK4 (Homo sapiens), sequence (Q9HAZ1 whole entry, looked up): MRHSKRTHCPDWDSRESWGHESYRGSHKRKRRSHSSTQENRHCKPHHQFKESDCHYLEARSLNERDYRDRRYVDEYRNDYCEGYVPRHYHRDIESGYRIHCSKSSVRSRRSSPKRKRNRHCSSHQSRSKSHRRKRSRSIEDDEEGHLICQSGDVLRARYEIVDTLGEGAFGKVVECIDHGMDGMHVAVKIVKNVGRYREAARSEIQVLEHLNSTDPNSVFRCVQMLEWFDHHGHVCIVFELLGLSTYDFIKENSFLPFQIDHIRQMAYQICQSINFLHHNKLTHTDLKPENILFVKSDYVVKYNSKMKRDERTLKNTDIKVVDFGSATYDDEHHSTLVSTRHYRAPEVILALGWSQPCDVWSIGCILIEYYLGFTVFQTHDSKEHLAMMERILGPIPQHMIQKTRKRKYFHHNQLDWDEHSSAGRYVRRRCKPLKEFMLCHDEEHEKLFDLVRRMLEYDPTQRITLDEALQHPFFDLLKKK
Cytochrome P450 3A4 (Homo sapiens), sequence (P08684 whole entry, looked up): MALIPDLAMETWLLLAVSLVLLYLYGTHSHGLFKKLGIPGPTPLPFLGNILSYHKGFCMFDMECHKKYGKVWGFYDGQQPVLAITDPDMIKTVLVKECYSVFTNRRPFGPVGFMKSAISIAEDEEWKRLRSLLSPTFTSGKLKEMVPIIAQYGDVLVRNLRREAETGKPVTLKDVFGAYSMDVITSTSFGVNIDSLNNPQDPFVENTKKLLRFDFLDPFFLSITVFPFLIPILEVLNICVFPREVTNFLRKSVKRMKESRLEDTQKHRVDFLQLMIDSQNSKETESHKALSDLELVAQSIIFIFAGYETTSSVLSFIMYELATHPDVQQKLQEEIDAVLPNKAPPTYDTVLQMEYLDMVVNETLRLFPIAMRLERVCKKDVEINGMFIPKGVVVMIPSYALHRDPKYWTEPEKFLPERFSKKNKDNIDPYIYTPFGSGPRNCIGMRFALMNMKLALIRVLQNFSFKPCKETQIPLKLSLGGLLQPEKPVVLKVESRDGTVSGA

Regarding `Fc1ccc(Nc2ncncc2-c2ccoc2)cc1`, the Potency in [1] was > 11.4 µM (inactive); in [3], 0.316 µM (active); in [6] it was > 46 µM (inactive); in [7], > 46 µM (inactive); in assay [11], 10 µM (active); in assay [12], 5.01 µM (active). Besides, the activity change, negative = inhibition in [2] was -7.98% (inactive); in [4] it was 2.9% (inactive); in assay [10], 4.26% (inactive). Besides, the activity, negative = inhibition in [5] is 4.97% (inactive). In addition, the call in [8] was inactive. The Potency result in assay [9] and in assay [13] was “inactive” in each case. For the same compound, the max response turned out to be 9.18% in [10] (setting [16]) and 12.6% in [10] (setting [17]).

In the case of `COc1ccc(-c2nc3cnc(Nc4cccc(OC)c4)nc3n(C3CC3)c2=O)cc1`, the Potency is > 11.4 µM (inactive) in [1], > 9.22 µM (inactive) in [6] and > 46 µM (inactive) in assay [7]. Moreover, the activity change, negative = inhibition in [2] was -4.98% (inactive); in assay [4], -8.58% (inactive); in [10] it was 0.287% (inactive). In assay [5], the activity, negative = inhibition is 25.2% (inactive). For the same compound, the compound was called inactive in assay [8]. Besides, the Potency result in [14], in assay [11], in assay [12], in assay [15] and in assay [13] was “inactive” in each case. For the same compound, the max response was 17.2% in [10] (setting [16]) and 15% in [10] (setting [17]).

`CNc1nc(-c2ccc3c(c2)OCO3)nc2ccccc12`: the activity change, negative = inhibition was 28.9% (inactive) in [2], 1.91% (inactive) in assay [4] and -5.22% (inactive) in [10]. In addition, the activity, negative = inhibition in [5] was -1.35% (inactive). The Potency in assay [6] was > 46 µM (inactive); in assay [7], > 46 µM (inactive); in assay [11], 28.2 µM (active). In addition, the call in [8] was inactive. The Potency entry in assay [14], in assay [15] and in assay [13] was “inactive” throughout. In addition, the values for the max response in [10] (setting [16]) and in assay [10] (setting [17]) were 2.96% and -1.26%, respectively.

Regarding `Cc1noc(C)c1-c1cc(Nc2ccccc2)ncn1`, the Potency is > 11.4 µM (inactive) in [1], 1.26 µM (active) in assay [3], > 46 µM (inactive) in assay [6] and > 46 µM (inactive) in assay [7]. For the same compound, the results for the activity change, negative = inhibition in assay [2], in assay [4] and in assay [10] were -11.6% (inactive), -3.87% (inactive) and 4.92% (inactive), respectively. For the same compound, the activity, negative = inhibition in assay [5] is -5.08% (inactive). Further, the call in assay [8] was inactive. Also, the max response in assay [10] (setting [16]) turned out to be 15.2%; in assay [10] (setting [17]), 17.9%. Moreover, the Potency entry in [12], in [15] and in assay [13] was “inactive” in each case.

For `c1ccc2c(NC3CCNCC3)nc(-c3ccoc3)nc2c1`, the Potency was > 11.4 µM (inactive) in assay [1], 15.8 µM (active) in [3], > 46 µM (inactive) in assay [6] and > 46 µM (inactive) in assay [7]. In addition, the values for the activity change, negative = inhibition in assay [2], in assay [4] and in assay [10] were 8.91% (inactive), 5.13% (inactive) and 0.038% (inactive), respectively. For the same compound, the activity, negative = inhibition in assay [5] is 7% (inactive). For the same compound, in assay [8], the call was inactive. Also, the max response is 5.08% in assay [10] (setting [16]) and 2.41% in assay [10] (setting [17]). In addition, the Potency entry in assay [11], in assay [15] and in assay [13] was “inactive” throughout.

Turning to `CC(=O)NCCNc1ncnc2ccc(-c3ccoc3)cc12`, the activity change, negative = inhibition in [2] was -5.21% (inactive); in assay [4], 17.6% (inactive); in assay [10] it was 1.77% (inactive). In addition, the Potency in assay [3] is 12.6 µM (active); in [6] it was > 46 µM (inactive); in assay [7], > 46 µM (inactive); in [11], 1 µM (active); in assay [12] it was 0.355 µM (active). For the same compound, the activity, negative = inhibition in assay [5] was 3.17% (inactive). Moreover, the outcome in assay [8] was inactive. The Potency entry in assay [14], in [15] and in assay [13] was “inactive” each time. The results for the max response in [10] (setting [16]) and in [10] (setting [17]) were -0.704% and -3.36%, respectively.

These data come from PubChem BioAssay (NCATS).
